Compound activity (PubChem)
The full list was thinned out, with hits kept by preference.
HIV RNase H inh: inhibitors of HIV-1 reverse transcriptase RNase H. 65,000 compounds, 1.9% hits. inhibition, % at 10 µM. AID 565. RT-RNase H RNA/DNA duplex cleavage, fluorescence. P04585; in the data active = inhibition above about 50%
RmlCD inh mix: RmlC/RmlD inhibition, mixture screen; RmlC/RmlD coupled enzyme inhibition, 384-well mixture HTS; inhibition, % at 5.5 µM; 110,000 compounds, 0.39% hits; AID 1532; in the data active = inhibition above about 30%, passing the limit was not always enough
RmlCD fluor art: shows fluorescent artifact in RmlC/RmlD assay, dose-response counter-screen. shares compounds with RmlCD inh mix. RmlC/RmlD assay fluorescence artifact counter-screen. calls only. 360 compounds, 96% hits. AID 1696; call rule not given here;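 also: compound alone with no enzyme and no substrates present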
A number is an active result; i = inactive; nt = no result given; + = active, no number.

SMILES	HIV RNase H inh	RmlCD inh mix	RmlCD fluor art
Cc1cccc(Nc2ncc3c(n2)CC(C)CC3=O)c1 (stereo not given)	i	i	nt
Cc1oc2c(CN3CCCC3)c(O)ccc2c(=O)c1Oc1ccccc1Br	i	64	+
Clc1ccc(C2[C@H]3CN(Cc4cccnc4)[C@H](c4ccccc4)C34CC2(c2cccnc2)C4)cn1 (stereo not given in full)	nt	i	nt
CC1=CC(c2ccccc2)n2nc(NS(=O)(=O)c3ccc(C)cc3)nc2N1 (stereo not given)	i	53.6	+
COc1ccc(/C=N/NC(=O)Nc2cccc3nsnc23)c(OC)c1	nt	39	+
COC(=O)CC(=O)CSc1nc2c(cc1C#N)CCCCC2	i	137.8	+
C=CCOC(=O)C1=C(C)OC(N)=C(C#N)C1c1ccccc1F (stereo not given)	i	i	nt
Cc1nc(N2CCN(C(c3ccccc3)c3ccccc3)CC2)[nH]c(=O)c1C	i	i	nt
Cc1ccc(N(Cc2ccccc2F)S(C)(=O)=O)cc1C	nt	i	nt
CCCCOC(=O)C(C)Nc1n[nH]c(=S)[nH]c1=O (stereo not given)	nt	i	nt
C=CCOC(=O)C1=C(C)NC(SCC(=O)N(CC)CC)=C(C#N)C1c1ccccc1 (stereo not given)	i	nt	nt
N#Cc1c(N)n(CCOC(=O)c2cccc(Br)c2)c2nc3ccccc3nc12	i	i	nt
CC1CCCCC1n1c(=S)[nH]c2ccccc2c1=O (stereo not given)	i	i	nt
Cc1ccc(CNC(=O)c2cc3c(=O)n4cccc(C)c4nc3n(CC3CCCO3)c2=N)cc1 (stereo not given)	i	nt	nt
Cc1cccc2sc(NC(=O)C3CCCO3)nc12 (stereo not given)	i	i	nt
Cc1ccc(-c2nnn(CC(=O)Nc3ccc(S(=O)(=O)N4CCC(C)CC4)cc3)n2)cc1	i	i	nt
O=C(OCC(=O)N1CCN(C(=O)c2ccco2)CC1)c1cc(-c2ccco2)nc2ccccc12	nt	30.3	+
CCNC(=O)c1cc2c(=O)n3cccc(C)c3nc2n(CCc2ccccc2)c1=N	i	59	+
CCOC(=O)c1c(C)oc2c1c1c(c3ccccc32)OCN(Cc2cccnc2)C1	i	i	nt
CN(C(=O)C1CCCO1)c1nnc(-c2ccncc2)s1 (stereo not given)	i	160.9	+
CC1CN(C(=O)c2cc3c(=O)n4ccccc4nc3s2)CC(C)O1 (stereo not given)	i	52.7	+
COCCn1c(-c2ccc(OC)cc2)cnc1SCC(=O)Nc1cccc2ccccc12	nt	i	nt
CN(C(=O)c1ccncc1)c1nnc(-c2ccncc2)s1	i	102.8	+
COc1cccc(NC(=O)N2CCN(Cc3nc4ccccc4c(=O)[nH]3)CC2)c1	i	nt	nt
CNC(=O)c1ccc(-c2ccc(F)cc2)s1	nt	i	nt
SMILES	HIV RNase H inh	RmlCD inh mix	RmlCD fluor art
CC1(C)Cc2c(sc3nc(SCC#N)n(C4CCCCC4)c(=O)c23)CO1	i	nt	nt
COCCn1c(N)c(C#N)c2nc3ccccc3nc21	nt	55.4	+
Cc1cc(=O)oc2cc(NS(=O)(=O)c3ccccc3)ccc12	nt	nt	+
O=C(CCCSc1nnnn1-c1ccccc1)c1ccc(F)cc1	nt	i	nt
Cc1ccccc1NC(=O)Cn1nc(-c2ccccc2)nc1-c1ccccc1	nt	i	nt
CSc1ccc(Cn2nnc(C(=O)Nc3ccc(C)c(C)c3)c2N)cc1	nt	i	nt
Cc1ccc2nc3c(cc(C#N)c(=O)n3CCN3CCOCC3)c(=O)n2c1	i	nt	nt
CCOc1ccc(-n2c(N)c(C(=O)NCc3ccco3)sc2=S)cc1	nt	i	nt
COc1ccc(N(C)S(=O)(=O)c2cccc(C(=O)Nc3ccc(-n4cnnn4)cc3)c2)cc1	i	i	nt
CC(=O)Nc1sc2c(c1C#N)CCCC2	nt	i	nt
CN(C)C(=O)COc1ccc2cc(-c3ccccc3)c(=O)oc2c1	i	55	+
CN1/C(=C/C(=O)c2cccs2)Sc2ccccc21	nt	i	nt
FC(F)(F)c1ccc(C2[C@H]3CN(CC4CCCCC4)[C@H](c4ccccc4)C34CC2(c2cccnc2)C4)cc1 (stereo not given in full)	nt	i	nt
Cc1ccc(CN2CC(C(=O)Nc3ccc4c(C)cc(=O)oc4c3)CC2=O)cc1 (stereo not given)	i	i	+
O=C(Nc1sc2c(c1C(=O)NC1CC1)CCCCCC2)c1ccco1	i	+	+
CCC(=O)Oc1ccc(-c2cnc3ccccc3n2)cc1	nt	i	nt
Cn1c(COc2ccccc2)nnc1SCCC(=O)Nc1ccccc1	i	i	nt
CCOC(=O)c1cc2ccc(OC(=O)c3ccco3)cc2oc1=O	i	+	+
COC1CCCCC1Nc1ccc(C)c(C)c1 (stereo not given)	nt	i	nt
C[C@H](NC(=O)Cn1cncn1)c1ccccc1	nt	i	nt
COc1cc(OC)c(-c2nn3c(-c4ccco4)nnc3s2)cc1OC	i	i	nt
Nc1ccc(-c2nc3ccc(N)cc3o2)cc1	i	103.9	+
COC(=O)Cc1c(C)c2ccc(OC(=O)c3ccco3)cc2oc1=O	i	+	+
CCOC(=O)CSc1nc(C2CC2)nc2ccccc12	i	i	nt
